Screening data: PubChem, NMMLSC
RGS4-Gao reg: modulators of RGS4 binding to Galphao, primary screen, biochemical, multiplexed bead flow cytometry. actives lie on both sides. binding response (% of control), % at 10 µM. 0.33% of 220,000 active; in the data active means binding response below about 49% or above about 150%; inactive means in between;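 further: fluorescent Galphao activated with aluminum fluoride binding bead-coupled RGS4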
Target sequence (P09471 whole entry, looked up): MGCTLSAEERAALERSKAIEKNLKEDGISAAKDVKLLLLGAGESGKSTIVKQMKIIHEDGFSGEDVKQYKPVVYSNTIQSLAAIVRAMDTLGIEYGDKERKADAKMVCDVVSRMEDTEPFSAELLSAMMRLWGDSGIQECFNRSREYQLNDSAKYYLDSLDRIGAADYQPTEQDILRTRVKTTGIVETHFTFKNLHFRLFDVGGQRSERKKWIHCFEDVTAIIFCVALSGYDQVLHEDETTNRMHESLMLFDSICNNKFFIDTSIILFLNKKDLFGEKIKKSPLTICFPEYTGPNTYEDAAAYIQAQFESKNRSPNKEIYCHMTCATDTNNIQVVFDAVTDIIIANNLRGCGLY
RGS7-Gao: RGS7-Galphao binding modulators, primary screen, biochemical, multiplexed bead flow cytometry; Guanine nucleotide-binding protein G(o) subunit alpha (Homo sapiens), P09471; actives lie on both sides; binding response (% of control), % at 10 µM; 0.35% of 220,000 active; in the data active means binding response below about 49% or above about 150%; inconclusive means no clear call, values can overlap the other calls; inactive means in between;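 further: fluorescent Galphao held in activated GDP-AlF4 state binding bead-coupled RGS7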
Avidin bead fluor: green autofluorescence of compounds with avidin beads – biophysical, 488/530 nm, flow cytometry, artefact control, profiling panel; compound fluorescence 488/530 nm; active compounds read high; fluorescence (KMESF) at 10 µM; 0.38% of 220,000 active; AID 1775, 2009; in the data active means fluorescence above about 47
RGS16-Gao: modulators of RGS16 binding to Galphao, primary screen, biochemical, human proteins, multiplexed bead flow cytometry. 0.38% of 220,000 active. binding response (% of control), % at 10 µM. AID 1441, 2008. Regulator of G-protein signaling 16 (Homo sapiens) + Guanine nucleotide-binding protein …. bead-based flow cytometry RGS16-Galphao binding, fluorescence; actives lie on both sides;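 further: Galphao activated by GDP with aluminum fluoride before binding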
RGS8-Gao reg: RGS8-Galphao binding modulators, primary screen, biochemical, multiplexed bead flow cytometry; response (percent of control binding), % at 10 µM; 0.34% of 220,000 active; actives lie on both sides; Guanine nucleotide-binding protein G(o) subunit alpha (Homo sapiens), P09471; AID 1423, 2008; in the data active means response below about 60% or above about 140%; inactive means in between;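 further: Galphao activated as the GDP aluminium fluoride complex binding bead-coupled RGS8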
GSH bead fluor: compound fluorescence on glutathione beads, profiling panel, artefact control, biophysical, 488/530 nm, flow cytometry. GSH beads flow cytometry, compound fluorescence 488/530 nm; active compounds read high. fluorescence (KMESF) at 10 µM. 0.25% of 190,000 active; in the data active means fluorescence above about 89;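 further: glutathione beads carrying GST-tagged Bcl family fusion proteins plus one bare bead set; values are compound well signal with DMSO vehicle wells as background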
RGS4-Gao HTS: modulators of RGS–Galpha-o binding, primary screen, biochemical, multiplexed beads, flow cytometry, RGS4/7/8/16/19; shares compounds with RGS16-Gao; RGS4–Galpha-o binding response, % at 10 µM; 99% of 1,600 active; multiplexed bead flow cytometry;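 further: fluorescently labeled Galpha-o bound to GDP with aluminium fluoride binding biotinylated RGS beads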
Avidin counter: disruption of biotin probe capture by avidin, counter-screen for RGS protein interaction modulators, biochemical, flow cytometry, bead-based. streptavidin beads, fluorescein-biotin binding. inhibition, % at 10 µM. shares compounds with RGS16-Gao. 1,700 tested, under 10 active;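 active means inhibition above 50%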;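 further: median green fluorescence of gated singlet beads compared with DMSO control wells; 0% = DMSO wells and 100% = complete loss of bead fluorescence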
RGS8-Gao confirm: RGS8-Galphao binding modulators, confirmation, biochemical, multiplexed bead flow cytometry, single concentration. shares compounds with RGS16-Gao. bead-based flow cytometry RGS8-Galphao binding, fluorescence; actives lie on both sides. binding response (% of control), % at 10 µM. 3% of 1,700 active; in the data active means binding response below about 72% or above about 130%; inactive means in between;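 further: Galphao activated as GDP AlF4 complex before binding bead RGS8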
RGS7-Gao single: RGS7-Galphao binding modulators, confirmation, biochemical, multiplexed bead flow cytometry, single concentration. shares compounds with RGS16-Gao. bead-based flow cytometry RGS7-Galphao binding; actives lie on both sides. response (percent of control binding), % at 10 µM. 7.8% of 1,700 active. AID 1837, 2009; in the data active means response below about 75% or above about 130%; inactive means in between;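 further: fluorescent Galphao activated with GDP and aluminum fluoride binding bead-coupled RGS7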
RGS16-Gao conf: modulators of RGS16-Galphao protein binding, confirmation, biochemical, single concentration, multiplexed bead flow cytometry | AID 1838, 2009 | response (% of control binding), % at 10 µM | 4% of 1,700 active | bead-based flow cytometry; actives lie on both sides | shares compounds with RGS16-Gao; in the data active means response below about 74% or above about 130%; inactive means in between;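 further: Galphao activated as the GDP aluminium fluoride complex binding bead-coupled RGS16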
RGS4-Gao confirm: modulators of RGS4-Galphao protein binding, confirmation, biochemical, single concentration, multiplexed bead flow cytometry. shares compounds with RGS16-Gao. actives lie on both sides. binding response (% of control), % at 10 µM. 4% of 1,700 active. AID 1840, 2009; in the data active means binding response below about 74% or above about 130%; inactive means in between
RGS19-Gao single: regulators of RGS19-Galphao binding, confirmation, biochemical, single point, multiplexed bead flow cytometry; shares compounds with RGS16-Gao; bead-based flow cytometry RGS19-Galphao binding; actives lie on both sides; response (percent of control binding), % at 10 µM; 5% of 1,700 active; in the data active means response below about 50% or above about 160%; inactive means in between;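 further: 100% = no compound control and 0% = blank background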
* marks the source's active call; other numbers are inactive results; ? = inconclusive; . = no result shown; [ ] = another dose, or the depositor's remark. In the library only some 1.2% were active in any assay of this set; here they are far more common. Unless noted, how the calls were made is not given here.

SMILES | RGS4-Gao reg | RGS7-Gao | Avidin bead fluor | RGS16-Gao | RGS8-Gao reg | GSH bead fluor | RGS4-Gao HTS | Avidin counter | RGS8-Gao confirm | RGS7-Gao single | RGS16-Gao conf | RGS4-Gao confirm | RGS19-Gao single
CCCCCCC[n+]1ccc(-c2cc[n+](CCCCCCC)cc2)cc1 | 115.0 | 107.2 | 3 | 12.9* | 78.9 | 9 | 115.0* | 1.4 | 106.7 | 102.2 | 106.8 | 103.4 | 102.3
O=C(O)C1CN2CCC1CC2 (configuration not stated) | 101.6 | 99.7 | 9 | 72.3 | 93.2 | 28 | . | . | . | . | . | . | .
CCN1CCN(c2cc(N3CCCC3)c(F)cc2[N+](=O)[O-])CC1 | 107.6 | 111.5 | 12 | 183.9*[activator] | 121.6 | 17 | 107.6* | -2.1 | 98.0 | 61.7* | 78.0 | 78.9 | 64.4
CN1CCN(c2ccc([N+](=O)[O-])cc2Cl)CC1 | 78.2 | 48.9* | 2 | 97.4 | 55.4* | 19 | 78.2* | -0.5 | 104.5 | 103.0 | 102.2 | 100.0 | 111.4
NC1=NC(c2cccnc2)n2c(nc3ccccc32)N1 (configuration not stated) | 98.0 | ? | 4 | 96.8 | 101.2 | . | . | . | . | . | . | . | .
CCN(CC)C(=O)c1ccc(NC(=O)Nc2ccccc2F)cc1 | 100.6 | ? | 13 | 102.3 | 99.4 | 20 | . | . | . | . | . | . | .
Cc1ccc(-n2c(-c3cccs3)nc3ccccc3c2=O)cc1 | 101.5 | 102.3 | 14 | 101.9 | 102.6 | 31 | . | . | . | . | . | . | .
C=CCn1c(O)c(C(C)=O)c(=O)[nH]c1=O (tested in a mixture with another compound) | 99.2 | ? | 5 | 97.2 | 98.1 | . | . | . | . | . | . | . | .
COc1ccc(C=C2C(=O)N(C)C(=O)N(C)C2=O)cc1COc1ccc(NC(C)=O)cc1 | 95.2 | ? | 5 | 100.8 | 90.2 | . | . | -0.4 | 89.3 | 88.6 | 96.6 | 91.7 | 76.9
Cc1c(N=Nc2c(O)n(C)c(=O)n(C)c2=O)c(=O)n(-c2ccccc2)n1C | 64.7 | 66.3 | 6 | 1.4 | 58.0* | 12 | 64.7* | 1.4 | 100.4 | 99.0 | 97.6 | 101.9 | 92.0
COC(=O)c1ccc(CN2CCN(Cc3ccccc3)CC2)cc1 | 103.7 | 100.8 | 27 | 101.4 | 99.3 | 11 | . | . | . | . | . | . | .
